According to PubChem BioAssay (Tox21):
The source made the active and inactive calls. Where a call stands in place of a potency, no number is given. Unless noted, calls come from the whole dose curve; as a rule, active = well fitted curve in the direction sought with a large enough effect in the repeat runs; inconclusive = weak or mixed curves; inactive = flat fitted curve, though single readings scatter.

How the values were obtained:
[1] = qHTS assay to test for compound auto fluorescence at 535 nm (green) in HEK293 cells (AID 720680)
[2] = qHTS assay to test for compound auto fluorescence at 460 nm (blue) in HEK293 cell free culture (AID 720681)
Outline: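 Compounds were added to cell-free DMEM with 10% FBS and fluorescence read directly. The blue channel used 405 nm excitation and 460 nm emission, with triamterene as the reference fluorophore.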

[3] = qHTS assay to test for compound auto fluorescence at 535 nm (green) in HEK293 cell free culture (AID 720682)
Outline: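 Green-channel intensity (Ex/Em 485/535 nm) was recorded from compound-treated wells containing only DMEM with 10% FBS. Fluorescein provided the equivalency standard.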

[4] = qHTS assay to test for compound auto fluorescence at 590 nm (red) in HEK293 cell free culture (AID 720683)
Outline: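 Cell-free wells of DMEM with 10% FBS received compound, and intrinsic fluorescence was read at excitation/emission 540/590 nm. Values expressed as equivalence to Rose Bengal sodium.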

[5] = qHTS assay to test for compound auto fluorescence at 590 nm (red) in HepG2 cell free culture (AID 720684)
Outline: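 Compound was pinned into wells holding MEM with 10% FBS and no cells, and red fluorescence was read at Ex/Em 540/590 nm. Signal is expressed as auto fluorescence equivalency relative to Rose Bengal sodium.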

[6] = qHTS assay to test for compound auto fluorescence at 460 nm (blue) in HepG2 cell free culture (AID 720685)
Outline: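 Compound (23 nL) or DMSO pinned into cell-free MEM with 10% FBS; blue fluorescence read at 405/460 nm excitation/emission, expressed as auto-fluorescence equivalency to triamterene.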

[7] = qHTS assay to test for compound auto fluorescence at 535 nm (green) in HepG2 cell free culture (AID 720686)
[8] = qHTS assay to test for compound auto fluorescence at 460 nm (blue) in HepG2 cells (AID 720687)
Outline: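 HepG2 cells in MEM with 10% FBS, attached overnight at 37 C, were exposed to compound or DMSO for 1 hr at 37 C, 5% CO2. Blue fluorescence was read at 405/460 nm, with triamterene as reference fluorophore.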

[9] = biological target: Glucocorticoid receptor (Homo sapiens) (UniProt P04150); assay: qHTS assay to identify small molecule agonists of the glucocorticoid receptor (GR) signaling pathway (AID 720691; active = well fitted activation curve with a large enough effect in the signal ratio in the repeat runs, not every such curve was filed as active; inconclusive = weak or mixed curves, or effect the other way; inactive = no such curve, though single readings can be large or run the other way; the % refers to the signal ratio; note: potency is the fitted concentration of half-maximal effect); conditions: GR-bla HeLa, beta-lactamase reporter ratio, 18 h; activation: at 62.4 µM (top of the series)
Chain of Glucocorticoid receptor (Homo sapiens) (P04150 whole entry, looked up): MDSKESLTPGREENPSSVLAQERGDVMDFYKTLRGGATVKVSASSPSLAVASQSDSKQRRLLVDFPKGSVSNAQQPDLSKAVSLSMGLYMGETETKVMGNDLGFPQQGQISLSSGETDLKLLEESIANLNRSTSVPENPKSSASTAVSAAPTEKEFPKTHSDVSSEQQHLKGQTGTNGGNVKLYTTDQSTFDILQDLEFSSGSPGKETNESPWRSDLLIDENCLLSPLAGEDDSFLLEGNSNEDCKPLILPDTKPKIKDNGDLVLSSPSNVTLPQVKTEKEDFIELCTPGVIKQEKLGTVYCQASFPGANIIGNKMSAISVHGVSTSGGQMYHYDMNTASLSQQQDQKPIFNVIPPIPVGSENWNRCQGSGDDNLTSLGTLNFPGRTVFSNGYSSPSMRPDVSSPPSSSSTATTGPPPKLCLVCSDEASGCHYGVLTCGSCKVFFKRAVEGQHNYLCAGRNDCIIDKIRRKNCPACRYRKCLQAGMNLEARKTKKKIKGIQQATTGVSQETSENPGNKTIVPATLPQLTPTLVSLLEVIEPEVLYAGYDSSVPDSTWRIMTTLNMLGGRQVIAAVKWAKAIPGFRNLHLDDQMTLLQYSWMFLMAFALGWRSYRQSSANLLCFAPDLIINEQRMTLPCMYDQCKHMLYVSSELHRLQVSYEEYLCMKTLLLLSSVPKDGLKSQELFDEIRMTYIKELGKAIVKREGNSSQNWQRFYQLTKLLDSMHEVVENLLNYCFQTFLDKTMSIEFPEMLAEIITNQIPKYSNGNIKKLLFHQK
Outline: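 Agonist mode in a HeLa line carrying a GRE-controlled beta-lactamase reporter. Compounds act for 18 h at 37 C before a 2 h room-temperature FRET substrate step and fluorescence reading.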

[10] = biological target: Glucocorticoid receptor (Homo sapiens) (UniProt P04150); assay: qHTS assay to identify small molecule antagonists of the glucocorticoid receptor (GR) signaling pathway (AID 720692; active = well fitted inhibition curve with a large enough effect in the signal ratio in the repeat runs, not every such curve was filed as active; inconclusive = weak or mixed curves, or effect the other way; inactive = no such curve, though single readings can be large or run the other way; the % refers to the signal ratio)
Outline: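 Cells plated, rested 4 h at 37 C/5% CO2; compounds in DMSO pin-transferred; dexamethasone added to 5 nM final; 18 h at 37 C; B/G FRET substrate added, 2 h room temperature; fluorescence measured.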

Structure (SMILES) | Potency [1] | Potency [2] | Potency [3] | Potency [4] | Potency [5] | outcome [6] | Potency [7] | outcome [8] | Potency [9] | Potency [10]
C[N@+]12CCCC[C@@H]1CCC(=C(c1cccs1)c1cccs1)C2 | inactive | inactive | inactive | inactive | inactive | inactive | inactive | inactive | inactive | 
N[C@H](CC(=O)O)C(=O)O | inactive | inactive | inactive | inactive | inactive | inactive | inactive | inactive | inactive | 
Clc1cc(Cl)c(OCC#CI)cc1Cl | inactive | inactive | inactive | inactive | inactive | inactive | inactive | inactive | 26.8 µM [inconclusive] (active) | 
C[C@@H]1C[C@H]2[C@@H]3CCC4=CC(=O)C=C[C@]4(C)[C@@]3(F)[C@@H](O)C[C@]2(C)[C@@]1(O)C(=O)COC(=O)c1cccc(S(=O)(=O)O)c1 | inactive | inactive | inactive | inactive | inactive | inactive | inactive | inactive | 0.338 µM [inconclusive] (active) | 
N[C@@H](C(=O)N[C@@H]1C(=O)N2C(C(=O)O)=C(Cl)CC[C@H]12)c1ccccc1 | inactive | inactive | inactive | inactive | inactive | inactive | inactive | inactive | 21.3 µM (active) | 
CCCCC(=O)OCC(=O)[C@]1(O)Cc2c(O)c3c(c(O)c2[C@@H](O[C@H]2C[C@H](NC(=O)C(F)(F)F)[C@H](O)[C@H](C)O2)C1)C(=O)c1c(OC)cccc1C3=O | inactive | inactive | inactive | inactive | inactive | inactive | inactive | inactive | 7.56 µM (active) | 
CN[C@@H]1[C@H](O[C@H]2[C@H](O[C@H]3[C@H](O)[C@@H](O)[C@H](N=C(N)N)[C@@H](O)[C@@H]3N=C(N)N)O[C@@H](C)[C@]2(O)C=O)O[C@@H](CO)[C@H](O)[C@H]1O | inactive | inactive | inactive | inactive | inactive | inactive | inactive | inactive | inactive | 
CC1(C)S[C@@H]2[C@H](NC(=O)C3(N)CCCCC3)C(=O)N2[C@H]1C(=O)O | inactive | inactive | inactive | inactive | inactive | inactive | inactive | inactive | inactive | 
CCN(CC)CCOc1ccc(-c2nc3cc(Cl)ccc3s2)cc1 | inactive | inactive | inactive | inactive | inactive | inactive | inactive | inactive | inactive | 
CCOC(=O)c1cc(-c2ccccc2)nc2ccc(C)cc12 | inactive | inactive | inactive | inactive | inactive | inactive | inactive | inactive | inactive | 
COc1ccc(C(=O)CCC(=O)O)c2ccccc12 | inactive | inactive | inactive | inactive | inactive | inactive | inactive | inactive | inactive | 
CCCCCCCCCCCCCCCC(=O)OC[C@@H](O)[C@H]1OC[C@H](O)[C@H]1O | inactive | inactive | inactive | inactive | inactive | inactive | inactive | inactive | inactive | 
CCC(=O)OCC(=O)[C@@]1(OC(=O)CC)[C@H](C)C[C@H]2[C@H]3[C@H]([C@@H](O)C[C@@]21C)[C@@]1(C)C=CC(=O)C=C1C[C@H]3Cl | inactive | inactive | inactive | inactive | inactive | inactive | inactive | inactive | 0.0204 µM (active) | 
Nc1ncnc2c1ncn2[C@@H]1O[C@H](COP(=O)(O)OP(=O)(O)OP(=O)(O)O)[C@@H](O)[C@H]1O | inactive | inactive | inactive | inactive | inactive | inactive | inactive | inactive | inactive | 
CC(CN(C)C)CN1c2ccccc2Sc2ccc(C(F)(F)F)cc21 (stereo not drawn) | inactive | inactive | inactive | inactive | inactive | inactive | inactive | inactive | inactive | 
CC[C@@H](C(=O)O)[C@@H]1O[C@@H]([C@@H](C)[C@H](O)[C@H](C)C(=O)[C@H](CC)[C@H]2O[C@]3(C=C[C@@H](O)[C@]4(CC[C@@](C)([C@H]5CC[C@](O)(CC)[C@H](C)O5)O4)O3)[C@H](C)C[C@@H]2C)[C@@H](C)C[C@@H]1C | inactive | inactive | inactive | inactive | inactive | inactive | inactive | inactive | inactive | 
CC[C@H]1NC(=O)[C@@H](NC(=O)c2ncccc2O)[C@@H](C)OC(=O)[C@H](c2ccccc2)NC(=O)[C@@H]2CC(=O)CCN2C(=O)[C@H](Cc2ccccc2)N(C)C(=O)[C@@H]2CCCN2C1=O | inactive | inactive | inactive | inactive | inactive | inactive | inactive | inactive | inactive | 
CC(=O)OC[C@H]1O[C@@H](O[C@H]2[C@H](O)[C@@H](OC(=O)c3ccccc3C(=O)O)[C@H](O)O[C@@H]2COC(C)=O)[C@H](O)[C@@H](OC(=O)c2ccccc2C(=O)O)[C@@H]1O | inactive | inactive | inactive | inactive | inactive | inactive | inactive | inactive | inactive | inactive
CN[C@@H]1[C@H](O[C@H]2[C@H](O[C@H]3[C@H](O)[C@@H](O)[C@H](N=C(N)N)[C@@H](O)[C@@H]3N=C(N)N)O[C@@H](C)[C@]2(O)CO)O[C@@H](CO)[C@H](O)[C@H]1O | inactive | inactive | inactive | inactive | inactive | inactive | inactive | inactive | inactive | inactive
